Compound activity as filed in PubChem.
KCNQ2 block: inhibitors of rat KCNQ2 potassium channel. O88943. CHO-K1 KCNQ2, FluxOR thallium flux, 20 min; hits give low values. B-score at 10 µM. 310,000 compounds, 1.1% hits. AID 2156;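 active = fluorescence ratio B-score at most minus 3 library SDs, with starting brightness B-score within 2 library SDs, cut at about -5.5 in these data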
KCNQ2 enhance: KCNQ2 (rat) channel potentiation; O88943; CHO-K1 KCNQ2, FluxOR thallium flux fluorescence; hits give high values; B-score at 10 µM; 310,000 compounds, 0.54% hits; AID 2239;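 active = fluorescence ratio B-score at least 3 SD of library B-scores, with initial fluorescence B-score within 3 of them, cut at about 5.3 in these data; same plate scores as AID 2156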;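 note: B-score of peak minus minimum over baseline fluorescence ratio after K+ and Tl+ stimulus; positive B-score means potentiation of KCNQ2 with more thallium influx and brighter signal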
Kir21 conf inh: confirmation of mouse Kir2.1 potassium channel inhibitors; shares compounds with KCNQ2 enhance; Kir2.1-expressing cells, FluxOR thallium flux fluorescence; hits give low values; Tl flux remaining, % of negative control (hits give low values), % at 10 µM; 2,300 compounds, 41% hits;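 active = Primary-screen hit whose thallium flux fell at least 3 control SD below untreated wells in both duplicates, with normal baseline fluorescence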;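 note: 0% = blank wells without stimulus and 100% = stimulated no-compound controls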
HEK293 ctr: counter-screen for Kir2.1 inhibitors: effect in parental HEK293 cells; shares compounds with KCNQ2 enhance; FluxOR thallium flux fluorescence; 0% = unstimulated blank wells; FluxOR signal as % of negative control (100 = no effect), % at 10 µM; 2,300 compounds, 19% hits;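 active = dye signal at least 3 control SD above or below untreated wells in both duplicates, raw fluorescence within 3, either direction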;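 note: percent is based on the flux ratio of peak minus minimum fluorescence over baseline F0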
CHO-K1 Tl ctr: parental CHO-K1 activity in KCNQ2 potentiator counter-screen. shares compounds with KCNQ2 enhance. parental CHO-K1 cells, FluxOR thallium flux fluorescence; zero = vehicle mean+3SD, 100% = vehicle-minus-blank window. activity increase over 3SD of controls, % at 10 µM. 1,200 compounds, 43% hits. AID 2282;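 active = signal rise of at least 3 SD above the untreated control mean, in both duplicate wells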;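 note: counter screen of KCNQ2 potentiator hits so any rise reflects channel-independent effects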
KCNQ1 sel pot: selectivity of KCNQ2 potentiators: effect on human KCNQ1; shares compounds with KCNQ2 enhance; CHO KCNQ1 stable, FluxOR thallium flux fluorescence; beyond 3SD, as % of vehicle-control signal; activation over 3SD threshold, % at 10 µM; 1,200 compounds, 28% hits; AID 2283;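 active = fluorescence ratio rise of at least 3 SD of vehicle wells above their mean, in both replicate wells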;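 note: 0% = vehicle mean plus 3 SD and 100% = vehicle minus unstimulated blank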
KCNQ2 pot confirm: rat KCNQ2 channel potentiator confirmation | shares compounds with KCNQ2 enhance | AID 2287 | 1,200 compounds, 68% hits | potentiation, less the hit threshold, % at 10 µM | CHO-KCNQ2 cells, FluxOR thallium flux fluorescence;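 active = fluorescence ratio rising 3 SD or more over the vehicle control mean in both replicates, plus primary screen hit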;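 note: peak minus minimum thallium fluorescence divided by baseline after K/Tl stimulus; 0% = vehicle mean plus 3 SD and 100% = vehicle minus unstimulated blank difference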
Kir21 spec: selectivity of KCNQ2 potentiators: effect on mouse Kir2.1. shares compounds with KCNQ2 enhance. AID 2345. activity over 3SD threshold, % at 10 µM. HEK293 Kir2.1, FluxOR thallium flux fluorescence. 1,200 compounds, 2% hits;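 active = fluorescence ratio rise of at least 3 SD above the vehicle-control mean, seen in both replicates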;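 note: 0% = vehicle mean plus 3 SD and 100% = vehicle minus no-stimulus blank window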
KCNQ2 W236L MoA: rat KCNQ2 W236L mutant potentiation by KCNQ2 potentiators; shares compounds with KCNQ2 enhance; CHO KCNQ2-W236L, automated patch clamp current; current increase over 3SD of negative controls (%), hits give high values, % at 25 µM; 940 compounds, 10% hits; AID 2558;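 active = current increase at least 3 SD of the untreated controls above them in both duplicate recordings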
Target sequence (O88943 whole entry W236L, looked up): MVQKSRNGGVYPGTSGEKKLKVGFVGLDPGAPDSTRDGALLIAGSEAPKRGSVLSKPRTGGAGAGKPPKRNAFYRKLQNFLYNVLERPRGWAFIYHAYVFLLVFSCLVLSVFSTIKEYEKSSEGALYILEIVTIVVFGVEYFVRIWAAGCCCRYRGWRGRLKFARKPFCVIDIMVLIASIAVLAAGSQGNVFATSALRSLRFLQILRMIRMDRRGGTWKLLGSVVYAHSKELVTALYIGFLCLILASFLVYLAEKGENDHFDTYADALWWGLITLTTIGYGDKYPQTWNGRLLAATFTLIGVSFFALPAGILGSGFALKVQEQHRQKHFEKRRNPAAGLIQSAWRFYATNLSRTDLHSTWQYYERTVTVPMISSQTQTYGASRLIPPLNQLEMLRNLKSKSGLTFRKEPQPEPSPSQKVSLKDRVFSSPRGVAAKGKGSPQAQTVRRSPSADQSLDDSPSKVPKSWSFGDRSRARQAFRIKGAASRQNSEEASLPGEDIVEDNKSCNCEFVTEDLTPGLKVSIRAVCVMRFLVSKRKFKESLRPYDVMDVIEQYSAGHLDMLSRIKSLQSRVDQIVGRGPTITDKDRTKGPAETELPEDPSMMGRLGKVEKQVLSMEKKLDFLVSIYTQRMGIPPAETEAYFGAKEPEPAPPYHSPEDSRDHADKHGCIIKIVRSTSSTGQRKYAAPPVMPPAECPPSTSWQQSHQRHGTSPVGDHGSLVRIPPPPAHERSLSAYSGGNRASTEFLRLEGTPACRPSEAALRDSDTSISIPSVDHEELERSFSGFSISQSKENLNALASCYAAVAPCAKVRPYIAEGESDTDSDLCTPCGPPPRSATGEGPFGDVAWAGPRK
An asterisk follows results filed as active; i = inactive; x = no result given. Hits are enriched below; roughly 1.6% of the tested compounds scored in any of these assays.

SMILES	KCNQ2 block	KCNQ2 enhance	Kir21 conf inh	HEK293 ctr	others
COc1ccccc1C(=O)NNC1=C(C(=O)C(F)(F)F)CCC1	i	3.7	x	x
CCc1ccc(OCC(=O)O/N=C(\N)Cc2ccc([N+](=O)[O-])cc2)cc1	i	x	x	x
COc1ccc(S(=O)(=O)NN(C)c2ncc(C(F)(F)F)cc2Cl)cc1	i	x	61%*	i
Cn1c(=S)[nH]c2scc(-c3cccs3)c2c1=O	i	19*	i	465%*	CHO-K1 Tl ctr=119*;KCNQ1 sel pot=-12;KCNQ2 pot confirm=88*;Kir21 spec=-2;KCNQ2 W236L MoA=i
Cc1ccc(SCC(=O)OCC(=O)N(C)CC(=O)Nc2ccc(F)cc2)cc1C	i	7*	i	i	CHO-K1 Tl ctr=10*;KCNQ1 sel pot=1.0*;KCNQ2 pot confirm=-2;Kir21 spec=-35;KCNQ2 W236L MoA=i
CCOc1cc(N2CCOCC2)c(OCC)cc1NC(=O)Cc1cccc2ccccc12	i	8.2*	i	i	CHO-K1 Tl ctr=2.4*;KCNQ1 sel pot=26*;KCNQ2 pot confirm=9.3*;Kir21 spec=-41;KCNQ2 W236L MoA=i
CC1(C)S[C@@H]2[C@H](NC(=O)C(NC(=O)N3CCNC3=O)c3ccccc3)C(=O)N2[C@H]1C(=O)O (stereo not given in full)	i	0.56	x	x
Cc1ccc(CN2CCC(c3nc4ccc(Cl)cc4[nH]3)CC2)cc1	i	x	26%*	i
CC1=CCC(/C=N\Nc2nnc3c(n2)[nH]c2ccccc23)CC1 (stereo not given)	i	x	x	x
CSC1=C(C#N)C(CC(C)C)C2=C(CCCC2=O)N1 (stereo not given)	i	1.4	x	x
O=[N+]([O-])c1ccccc1S(=O)(=O)Nc1cccc(-c2ccc3nncn3n2)c1	i	x	x	x
CCOC(=O)N1CCN(CC(O)COc2ccccc2C(C)C)CC1 (stereo not given)	i	0.55	x	x
CC(C)(C)OC(=O)N1CCC(CC2CC(c3cccc(Br)c3)=NO2)(C(=O)O)CC1 (stereo not given)	i	x	x	x
COc1ccc2[nH]c(C(=O)NCc3ccccc3)c(C)c2c1	i	0.27	x	x
CC1O[C@@H](O[C@H](C)CC[C@@H](C)O[C@H]2OC(C)[C@@H](O)C[C@H]2O)C(O)C[C@H]1O (stereo not given in full)	i	0.4	x	x
O=C(Nc1ncn[nH]1)c1cccc(S(=O)(=O)N2CCOCC2)c1	i	0.55	x	x
CC(=O)NS(=O)(=O)c1ccc2sc(C)nc2c1	i	x	x	x
COCCNC(=O)Cn1cc(/C=N/NC(=O)c2ccc(Oc3ccc(O)cc3)cc2)c2ccccc21	i	0.38	x	x
CCOc1ccc(OCCOC(=O)CNC(=O)c2ccc(Cl)cc2Cl)cc1	i	x	x	x
CCOc1ccc(CN2CCC(Cc3ccccc3)CC2)cc1	i	0.4	41%*	i
Nc1c2c(nn1-c1ccccc1)CCC2	i	x	x	x
Cc1ccc(CNC(=S)NC2CCCCC2)cc1	i	6.4*	i	i	CHO-K1 Tl ctr=-6;KCNQ1 sel pot=-16;KCNQ2 pot confirm=7.2*;Kir21 spec=-48;KCNQ2 W236L MoA=i
COc1ccc(S(=O)(=O)n2nc(C)cc2C)cc1OC	i	x	x	x
CC(=O)c1cnc2c(-c3ccccc3)c(C)nn2c1C	i	x	x	x
Nc1ccccc1Sc1c[nH]c2ccccc12	i	2	x	x
SMILES	KCNQ2 block	KCNQ2 enhance	Kir21 conf inh	HEK293 ctr	others
O=C(CCOc1ccccc1)Nc1ccccc1F	i	0.69	x	x
CN(C)CCNC(=O)COc1ccc(C23CC4CC(CC(C4)C2)C3)cc1	i	x	41%*	i
CO/N=C(\Cn1ncc(N2CCCC2)c(Br)c1=O)c1ccc(Cl)cc1	i	x	x	x
CC1=C(C(=O)OCC2CCCCC2)C(c2cccc(O)c2)NC(=O)N1 (stereo not given)	i	17*	i	i	CHO-K1 Tl ctr=-11;KCNQ1 sel pot=-21;KCNQ2 pot confirm=58*;Kir21 spec=-45;KCNQ2 W236L MoA=34%*
COc1cc2c(cc1Cl)/C(=C\CCN(C)C)c1ccccc1S2	i	x	x	x
COc1ccc(C2C(C#N)=C(N)Oc3cc(C)[nH]c(=O)c32)cc1OC (stereo not given)	i	x	x	x
NS(=O)(=O)c1ccc(CCNC(=O)c2ccccc2-c2ccccc2)cc1	i	x	x	x
Cc1ccc(/C=N/Nc2nc(C(C)(C)C)cs2)o1	i	6.9*	i	70%*	CHO-K1 Tl ctr=-8;KCNQ1 sel pot=-27;KCNQ2 pot confirm=-3;Kir21 spec=-33;KCNQ2 W236L MoA=i
CN(C)CCNC(C(=O)Nc1cc(Cl)cc(Cl)c1)c1ccccc1 (stereo not given)	i	x	x	x
O=C1CC2(CCN(C(=O)c3ccccc3Cl)CC2)Oc2ccccc21	i	x	x	x
O=c1[nH]cc(N=Cc2cc(Cl)cc(Cl)c2O)c(=O)[nH]1	i	8.3*	i	i	CHO-K1 Tl ctr=15*;KCNQ1 sel pot=18*;KCNQ2 pot confirm=24*;Kir21 spec=-12;KCNQ2 W236L MoA=i
CCCCSc1nc(NCc2ccco2)c2c3c(sc2n1)COC(C)(C)C3	i	x	x	x
O=C(Nc1ccc2c(c1)C(=O)OC2)c1ccccc1Cl	i	0.66	x	x
Cc1cc(C)n(CC(=O)N/N=C/c2cc(Br)cc([N+](=O)[O-])c2O)n1	i	6.9*	i	65%*	CHO-K1 Tl ctr=-2;KCNQ1 sel pot=-13;KCNQ2 pot confirm=40*;Kir21 spec=-26;KCNQ2 W236L MoA=i
CCCCCCCn1c(=N)n(CC(=O)c2ccco2)c2ccccc21	i	1.2	56%*	i
CSc1nc(C=Nc2ccccc2Cl)c(O)n1Cc1cccc(Cl)c1	i	x	x	x
COc1ccc(C)cc1NC(=O)CCCNC(=O)Cn1cnc2sc(C)c(C)c2c1=O	i	x	x	x
CC(C)(C)C1CCC(=O)N(CCSc2ccccc2)CC1 (stereo not given)	i	x	x	x
COc1cccc(/C=C/C(=O)NCc2ccc(S(N)(=O)=O)cc2)c1	i	x	x	x
O=C(CCS(=O)(=O)c1ccc(Br)s1)NC1CCCCCC1	i	1.2	i	70%*
CSc1nnc(NC(=O)c2ccco2)s1	i	1.6	x	x
CN(C)c1ccnc(NCc2ccccc2)c1C#N	i	0.98	x	x
O=C(Cc1ccccc1)NCCc1cccc(Cl)c1	i	11*	i	i	CHO-K1 Tl ctr=-12;KCNQ1 sel pot=-13;KCNQ2 pot confirm=23*;Kir21 spec=-38;KCNQ2 W236L MoA=i
CCN(c1ccccc1)S(=O)(=O)c1ccc(NC(=O)c2nc(S(C)(=O)=O)ncc2Cl)cc1	i	9*	i	74%*	CHO-K1 Tl ctr=-11;KCNQ1 sel pot=-59;KCNQ2 pot confirm=-3;Kir21 spec=-54;KCNQ2 W236L MoA=i
CC(Cl)C(=O)Nc1ncc(C(F)(F)F)cc1Cl (stereo not given)	i	0.2	x	x
Cc1ccc(NCCC(=O)c2cccs2)cc1Cl	i	x	x	x
O=C(O)COc1c(-c2ccco2)oc2ccccc2c1=O	i	2	x	x
